Assay outcomes deposited in PubChem by several laboratories.
GIRK2 act = activators of NPY4-receptor-primed GIRK2 channels, summary, cell-based, HEK293, thallium flux; G protein-activated inward rectifier potassium channel 2 (Homo sapiens), P48051; AID 1259324, 2017; HEK293 GIRK2/NPY4 cells, thallium flux fluorescence; 34,000 tested, under 10 active; activation (% efficacy), % for hits at 37.5 µM;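 active = primary screen hit, no activity in plain HEK293 cells, and in GIRK2-only cells above 5% efficacy rising with concentration; inactive = the rest, including fluorescent compounds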;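 note: efficacy is normalized control-subtracted fluorescence 15 s after thallium addition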
Target sequence (P48051 whole entry, looked up): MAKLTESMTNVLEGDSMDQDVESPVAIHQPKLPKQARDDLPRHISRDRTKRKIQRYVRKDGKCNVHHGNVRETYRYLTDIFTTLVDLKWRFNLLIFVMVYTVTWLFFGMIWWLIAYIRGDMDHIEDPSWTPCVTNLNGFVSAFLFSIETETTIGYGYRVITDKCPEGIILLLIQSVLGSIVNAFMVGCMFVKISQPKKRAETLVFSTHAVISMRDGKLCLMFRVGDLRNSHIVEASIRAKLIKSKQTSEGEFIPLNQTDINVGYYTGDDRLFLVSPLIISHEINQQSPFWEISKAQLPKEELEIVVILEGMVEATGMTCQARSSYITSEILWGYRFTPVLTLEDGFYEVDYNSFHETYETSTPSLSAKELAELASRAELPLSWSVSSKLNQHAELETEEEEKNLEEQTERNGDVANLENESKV
GluA2 TARP mod = modulators of GluA2-stargazin AMPA receptor complexes, primary screen, cell-based, membrane potential dye; 40,000 compounds, 3.5% hits; Voltage-dependent calcium channel gamma-2 subunit (Mus musculus) + Glutamate receptor 2 …; calls only at 30 µM; AID 1259245, 2017; HEK293 GluA2+stargazin, membrane potential dye (FDSS), glutamate EC50; hits were called plate by plate, in both directions;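 active = any of four per-well response measures lying three or more SD from its plate-wide compound average, in either direction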
* hit, by the source's call; i = inactive; x = no result given; + = active, no number; ! = repeats disagree. The sample as a whole holds a higher share of hits than the screen did.

SMILES | GIRK2 act | GluA2 TARP mod
COc1cccc(C(CNC(=O)Cc2cccc3ccccc23)N2CCOCC2)c1 (centres undefined) | x | i
CC(C)(C)C(=O)N1CCc2ccc(NC(=O)c3ccc(Br)o3)cc21 | i | i
Cc1cc2c(cc1C)NC(CC(=O)NCC(C)C)C(=O)N2 (centres undefined) | x | i
CC(O)CNC(=O)c1cc2c(=O)n(C)c(=O)n(C)c2s1 (centres undefined) | i | i
O=C(Nc1ccc2c(c1)N(C(=O)C1CCCO1)CC2)c1ccc(C(F)(F)F)cc1 (centres undefined) | i | +
CCN(Cc1ccccc1)C(=O)C(=O)c1c[nH]c2ccccc12 | x | +
Cc1cc(C)n(CCNC(=O)c2ccc(N3CCCC3)nn2)n1 | i | i
COc1ccc(NC(=O)Cc2csc(Nc3ccc(F)cc3)n2)c(OC)c1 | i | i
CCc1cnc2c(c1SCC(=O)N1CCN(c3ccccc3)CC1)c(=O)n(C)c(=O)n2C | i | i
Cc1nnsc1C(=O)N1CCC(CNC(=O)c2cccc(Cl)c2)CC1 | i | i
CCCCOc1ccc(C(=O)Nc2cccc(N3CCCC3=O)c2)cc1 | i | i
CCCNC(=O)CCCCn1c(=O)c2ccccc2n(CC(=O)NCc2ccc(F)cc2)c1=O | i | +
Cn1c(=O)c2c(SCCN3CCCC3)ccnc2n(C)c1=O | i | +
COc1cccc(NC(=O)NCC2(c3cccs3)CC2)c1 | i | +
COC(=O)c1cc(Br)ccc1NC(=O)C(C)C | i | i
COC(=O)c1ccc2c(=O)n(CCC(=O)N3CCOCC3)c(=S)[nH]c2c1 | i | +
CC(C)S(=O)(=O)c1ccc(C(=O)Nc2nc3cc4c(cc3s2)OCCO4)cc1 | i | i
O=C(NCc1ccncc1)C(=O)Nc1ccc(F)c([N+](=O)[O-])c1 | i | i
COC(=O)Cn1c(=O)c2c(nc3n2CC(C)CN3c2ccccc2OC)n(C)c1=O (centres undefined) | x | i
CCc1ccccc1NC(=O)N1CCN(c2ccc3nnc(-c4ccco4)n3n2)CC1 | i | +
Cc1cc(S(=O)(=O)Nc2ccc3c(c2)C(=O)N2CCCCC2CCO3)c(Cl)cc1Cl (centres undefined) | i | i
Cc1ccnc(Nc2ccc(N3CCN(C(=O)Nc4ccc(F)cc4)CC3)nn2)c1 | i | x
O=C(Nc1ccc2nccnc2c1)c1csc2c1CCCC2 | i | +
CC(C)(C)c1cc(NC(=O)Cc2ccccc2Cl)n(CCO)n1 | i | i
CN(C)CCCNc1nc2ccc([N+](=O)[O-])cc2s1 | i | +
SMILES | GIRK2 act | GluA2 TARP mod
O=C(c1ccc(F)c(F)c1)N1CCN(C(=O)c2cnn3ccccc23)CC1 | i | i
COc1cccc(-c2cn(CC(=O)NCc3ccccc3)nc2N2CCOCC2)c1 | i | x
O=C(C1CC1)N1CCc2ccc(NS(=O)(=O)c3ccc4c(c3)CCCC4)cc21 | i | +
CN(C)c1cccc(C(=O)NCC(O)(c2ccccc2)C2CC2)c1 (centres undefined) | x | i
CCCOc1cn(-c2ccc(F)cc2)nc1C(=O)NCCC(C)C | i | +
COCCCNC(=O)C(=O)Nc1c2c(nn1-c1ccc(Cl)cc1)CS(=O)(=O)C2 | x | i
COc1ccc2nc(-c3ccc(C)c(NS(=O)(=O)c4ccc(C)c(C)c4)c3)cn2n1 | i | x
Cc1ccccc1C(=O)NCC(O)(c1ccccc1)C1CC1 (centres undefined) | x | i
CN(C)C(CNC(=O)Cc1ccc(F)cc1)c1cccs1 (centres undefined) | i | i
CC(=O)N1CCCC1c1nc2ccccc2n1CCCOc1c(C)cccc1C (centres undefined) | i | +
COCCn1c(=O)c2c(nc(-n3nc(C)cc3C)n2Cc2ccc(F)cc2)n(C)c1=O | i | +
Fc1cccc(Cl)c1Cn1c(CN2CCCC2)nc2ccccc21 | i | +
COCc1nc2ccccc2n1CC(O)COc1ccc(C(C)C)cc1 (centres undefined) | i | +
COc1ccc2nc(-c3ccc(C)c(NS(=O)(=O)c4cc(C)ccc4OC)c3)cn2n1 | i | x
Cc1cc(C)c2c(n1)sc1c(N3CCN(CCO)CC3)ncnc12 | i | +
CCc1ccc(S(=O)(=O)NCCCn2nc(-c3ccc(OC)cc3)ccc2=O)s1 | i | +
CCc1ccc(NC(=O)C(=O)NCC2(O)CCCC2)cc1 | i | i
COc1ccccc1NC(=O)N1CCC(CNS(=O)(=O)c2cccnc2)CC1 | i | i
O=C(NCc1n[nH]c(=O)c2ccccc12)c1cccc(-n2cnnn2)c1 | i | +
O=C(CSc1ncnc2[nH]ncc12)c1ccc(-c2ccccc2)cc1 | x | i
O=C(/C=C/c1cccs1)N(CCN1CCOCC1)c1nc2ccc(Cl)cc2s1 | x | i
CSc1ccccc1C(=O)Nc1ccc2c(c1)CN(C(=O)c1ccco1)CC2 | i | i
CCOc1ccc(NC(=O)c2ccc(-c3ccc(F)cc3)o2)cc1 | x | i
Cc1cccc(C(=O)N2CCN(c3nc(C)cc(N4CCCCC4)n3)CC2)c1 | x | +
CCOc1ccc2ccccc2c1C(=O)NCC1CCN(C(C)C)CC1 | i | x
SMILES | GIRK2 act | GluA2 TARP mod
O=S(=O)(Cc1ccc(Cl)cc1)NCC(c1ccco1)N1CCOCC1 (centres undefined) | i | +
COCc1c(C(=O)Nc2ccccc2C(=O)OC)nnn1-c1ccc(C)cc1 | i | i
COc1cccc(CNC(=S)Nc2ccc(OC)cc2OC)c1 | x | i
O=C(NCC(c1ccsc1)N1CCCCCC1)c1c(F)cccc1Cl (centres undefined) | i | +
Cc1cccc(NC(=O)CC2SC(=O)N(CC(=O)c3ccccc3)C2=O)c1 (centres undefined) | i | +!
Cc1cc(C)cc(OC(=O)CS(=O)c2ccc(S(C)(=O)=O)cc2[N+](=O)[O-])c1 (centres undefined) | x | i
NC(=O)C1CCN(C(=O)c2csc(Nc3ccc(OC(F)F)cc3)n2)CC1 | i | i
Cc1ccc(-n2ncc3c(=O)n(NC(=O)c4ccccc4C(F)(F)F)cnc32)cc1 | i | i
Cc1ccsc1C(O)CNC(=O)C(=O)NCCC1=CCCCC1 (centres undefined) | i | i
COc1cccc(NC(=O)Nc2cccc(N3CCCS3(=O)=O)c2)c1OC | i | i
COc1ccc(C)c2sc(NC(=O)Cc3ccc(S(C)(=O)=O)cc3)nc12 | x | i
CSc1ccccc1NC(=O)c1ccc(=O)n(Cc2ccccc2F)c1 | i | i
CCOC(=O)N1CCc2nc(NC(=O)c3ccc([N+](=O)[O-])s3)sc2C1 | x | +
COc1ccc(-c2c(NC(=O)c3cccs3)sc3ccccc3c2=O)cc1 | i | i
O=C(Nc1sc2c(c1C(=O)O)CCC2)c1cccc(Cl)c1 | x | +
CC(C)N1CCC(CNC(=O)C(=O)NCc2ccc3c(c2)OCO3)CC1 | i | i
O=C(Nc1ccc(F)c(F)c1F)C1CN(C(=O)c2cnccn2)C1 | i | i
Cc1ccc(S(=O)(=O)NCC(=O)Nc2ccc3c(c2)Cc2ccccc2-3)cc1 | i | i
COc1nn(C)cc1C(=O)NCCC(O)c1cccs1 (centres undefined) | i | i
Cc1ccc(-n2nnc(C(=O)N(C)c3ccccc3)c2C)c(C)c1 | i | i
O=C(Oc1ccccc1OC(=O)N1CCOCC1)N1CCOCC1 | x | +
